Screens (PubChem)
NTR1 agonist = NTR1 (human) agonism | activation, % at 20 µM | 0.17% of 330,000 active | NTR1-U2OS beta-arrestin-GFP spot imaging, agonist mode | P30989 | AID 493036;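 active = activation at or above 40% of the spot to cytoplasm intensity ratio, with at least 20 cells analyzed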
MEKK3 PB1 HTS = modulators (inhibitors or enhancers) of MEK5 binding to human MEKK3 PB1 domain | Q99759 | bead-based flow cytometry, Alexa488-MEK5 binding to MEKK3; actives lie on both sides; 0 = blocked by unlabeled MEK5, 100 = vehicle | binding response (% of control), % at 10 µM | 1.4% of 290,000 active | AID 1529;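 active = binding response more than 3 SD above or below the average of its plate-row segment, actives on both sides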;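 also: Alexa488 bead fluorescence after subtracting the streptavidin-only scavenger bead signal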
Target sequence (Q99759 whole entry, looked up, the tested form may be a part): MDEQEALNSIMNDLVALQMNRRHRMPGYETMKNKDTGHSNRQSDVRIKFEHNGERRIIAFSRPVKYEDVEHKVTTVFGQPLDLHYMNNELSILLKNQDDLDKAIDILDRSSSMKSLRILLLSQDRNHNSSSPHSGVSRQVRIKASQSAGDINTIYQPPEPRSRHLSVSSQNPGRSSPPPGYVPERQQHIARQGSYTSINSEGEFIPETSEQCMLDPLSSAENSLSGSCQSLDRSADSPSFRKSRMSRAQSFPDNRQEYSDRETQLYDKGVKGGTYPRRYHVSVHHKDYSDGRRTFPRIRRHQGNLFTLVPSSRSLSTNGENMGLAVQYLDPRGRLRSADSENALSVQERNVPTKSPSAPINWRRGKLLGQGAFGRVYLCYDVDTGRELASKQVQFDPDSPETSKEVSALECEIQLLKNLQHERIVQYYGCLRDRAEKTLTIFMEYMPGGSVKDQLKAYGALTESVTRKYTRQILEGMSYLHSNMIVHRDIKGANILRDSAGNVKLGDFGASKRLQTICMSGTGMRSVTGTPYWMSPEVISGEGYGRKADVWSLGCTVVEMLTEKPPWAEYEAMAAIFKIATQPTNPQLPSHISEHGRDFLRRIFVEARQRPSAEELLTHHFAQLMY
MEKK2 mut-MEK5 = signal of MEK5 binding to mutant human MEKK2 PB1 domain | bead flow cytometry, Alexa488-MEK5 binding to MEKK2 mutant | percent response, % at 10 µM | 0.35% of 290,000 active | AID 1530; in the data active = percent response above about 24%, passing the limit was not always enough
MEKK2wt PB1 HTS = raises or lowers MEK5 binding to wildtype human MEKK2 PB1 domain | AID 1531 | binding response (% of control), % at 10 µM | bead flow cytometry, Alexa488-MEK5 binding to MEKK2 WT; actives lie on both sides | 1.1% of 290,000 active; in the data active = binding response below about 67% or above about 130%
ANO1 block = mouse TMEM16A channel inhibition, primary screen. Q8BHY3. HEK293 TMEM16A/YFP iodide influx fluorescence, ionomycin. normalized B-score (activity score, 25-100; higher = stronger inhibition) at 10 µM. 1.2% of 310,000 active. AID 588511;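 active = ratio plate-corrected score three or more library SD toward inhibition, starting fluorescence score within five deviations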;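 also: score derived from kinetic fluorescence span divided by baseline fluorescence per well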
ANO1 activ = activates or potentiates the mouse TMEM16A chloride channel | B-score at 10 µM | AID 623877 | Q8BHY3 | HEK293 TMEM16A/YFP-H148Q/I152L, iodide quench fluorescence; active compounds read low | 0.3% of 340,000 active;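 active = fluorescence-ratio B-score plate-corrected deviation score at least 3 library SD below zero, with starting fluorescence score within 5 deviations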;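 also: channel opened by trigger with iodide after compound preincubation; score built on the fluorescence ratio of max minus min over baseline; more negative score means more quench and so TMEM16A activation or potentiation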
MEKK2wt confirm = raises or lowers MEK5 binding to wildtype human MEKK2, retest; shares compounds with MEKK3 PB1 HTS; bead flow cytometry, Alexa488-MEK5 binding to MEKK2 WT; actives lie on both sides; binding response (% of control), % at 10 µM; 2.4% of 5,900 active; in the data active = binding response below about 16% or above about 210%; inactive = in between
MEKK2mut confirm = signal of MEK5 binding to mutant human MEKK2, retest; shares compounds with MEKK3 PB1 HTS; bead flow cytometry, Alexa488-MEK5 binding to MEKK2 mutant; percent response, % at 10 µM; 2% of 5,900 active; in the data active = percent response mostly above about 71%, no sharp cut-off; inactive = mostly below about 38%;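 also: higher means compound restores mutant binding toward wildtype level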
MEKK3-MEK5 inh = confirmation of inhibitors of MEK5 binding to human MEKK3; shares compounds with MEKK3 PB1 HTS; bead flow cytometry, Alexa488-MEK5 binding to MEKK3; active compounds read low; binding response (% of control), % at 10 µM; 1.8% of 5,900 active; AID 1894;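 active = binding response below 72% of control, or above a set upper limit, though filed actives all read lower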;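 also: lower values mean stronger disruption of MEK5 binding to MEKK3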
Hits are given with their value; [ ] = dose if it differs, or a comment. The list is not random: actives were taken first. Their share in the collection is about 3.4%.

`O=C1N[C@@H](Cc2c[nH]c3ccccc23)COC(=O)[C@@H](Cc2ccc(F)cc2)CC/C=C/C[C@@H]1CC(=O)N(CCO)Cc1ccccc1` gave NTR1 agonist inactive.
CCOCC(=O)N1CCN(c2ccccc2OC)CC1 was read as NTR1 agonist inactive, MEKK3 PB1 HTS inactive, MEKK2 mut-MEK5 53.0, MEKK2wt PB1 HTS inactive, ANO1 block inactive, ANO1 activ inactive, MEKK2wt confirm inactive, MEKK2mut confirm inactive and MEKK3-MEK5 inh inactive.
`O=C(NCC1CCCCC1)c1cccc(Br)c1` gave NTR1 agonist inactive, MEKK3 PB1 HTS inactive, MEKK2 mut-MEK5 inactive, MEKK2wt PB1 HTS inactive, ANO1 block inactive and ANO1 activ inactive.
`Cc1cc(C)n2nc(C(=O)OCC(=O)NCc3ccccc3)nc2n1` gave NTR1 agonist inactive and ANO1 activ inactive.
For Cc1cccc(CN2CCN(C(c3ccccc3)c3ccc(Cl)cc3)CC2)c1 (centres undefined) the results were NTR1 agonist inactive, MEKK3 PB1 HTS inactive, MEKK2 mut-MEK5 inactive, MEKK2wt PB1 HTS 155.0, ANO1 block inactive, ANO1 activ inactive, MEKK2wt confirm inactive, MEKK2mut confirm inactive and MEKK3-MEK5 inh inactive.
For S=c1[nH]cc(-c2ccc(Cl)cc2)n1Cc1ccccc1 the results were NTR1 agonist inactive, MEKK3 PB1 HTS inactive, MEKK2 mut-MEK5 inactive, MEKK2wt PB1 HTS inactive, ANO1 block inactive and ANO1 activ inactive.
Screening COC(=O)Cn1c(=NC(=O)c2cc(OC)cc(OC)c2)sc2cc(OC)ccc21 returned NTR1 agonist inactive, MEKK3 PB1 HTS 130, MEKK2 mut-MEK5 inactive, MEKK2wt PB1 HTS inactive, ANO1 block inactive, ANO1 activ inactive, MEKK2wt confirm inactive, MEKK2mut confirm inactive and MEKK3-MEK5 inh inactive.
`C[C@H](NC(=O)c1nc[nH]c1C(=O)N1CCN(c2ccccc2)CC1)C(=O)OC(C)(C)C` gave NTR1 agonist inactive, MEKK3 PB1 HTS 79.0[inhibitor], MEKK2 mut-MEK5 inactive, MEKK2wt PB1 HTS inactive, ANO1 block inactive, ANO1 activ inactive, MEKK2wt confirm inactive, MEKK2mut confirm inactive and MEKK3-MEK5 inh inactive.
Screening CCOC(=O)C1C(=O)OC(C)(C)C1C(C)C(=O)c1ccc(C)cc1C (centres undefined) returned NTR1 agonist inactive, MEKK3 PB1 HTS 1.0[inhibitor], MEKK2 mut-MEK5 inactive, MEKK2wt PB1 HTS -2.0[inhibitor], ANO1 block inactive, ANO1 activ inactive, MEKK2wt confirm inactive, MEKK2mut confirm inactive and MEKK3-MEK5 inh inactive.
CC(=O)N(C(C)=O)c1ncn(C)c1S(=O)(=O)Nc1ccccc1 was read as ANO1 activ inactive.
COC(=O)c1cc(NC(=O)c2cc(-c3ccc(Cl)cc3)oc2C(F)(F)F)ccc1N1CCOCC1 was read as NTR1 agonist inactive, MEKK3 PB1 HTS inactive, MEKK2 mut-MEK5 inactive, MEKK2wt PB1 HTS inactive, ANO1 block inactive and ANO1 activ inactive.
For CC(C)[C@H](NC(=O)NCc1cccs1)C(=O)O the results were NTR1 agonist inactive, MEKK3 PB1 HTS 2.0[inhibitor], MEKK2 mut-MEK5 inactive, MEKK2wt PB1 HTS 2.0[inhibitor], ANO1 block inactive, ANO1 activ inactive, MEKK2wt confirm inactive, MEKK2mut confirm inactive and MEKK3-MEK5 inh inactive.
For O=c1cc(N2CCC3(CC2)OCCO3)[nH]c(=O)n1-c1ccc(Br)cc1 the results were MEKK3 PB1 HTS 51.0[inhibitor], MEKK2 mut-MEK5 inactive, MEKK2wt PB1 HTS inactive, ANO1 activ inactive, MEKK2wt confirm inactive, MEKK2mut confirm inactive and MEKK3-MEK5 inh inactive.
